PubChem BioAssay (Tox21)
Records with an inconclusive call do not appear. Entries that show only a call come without a potency. Activity calls are given as the source filed them. Unless noted, calls follow the shape of the full dose curve.

What was measured:
[1] = qHTS assay to identify small molecule antagonists of the vitamin D receptor (VDR) signaling pathway - cell viability counter screen (AID 743225; active = well fitted curve in the direction sought with a large enough effect in the repeat runs; an effect the other way counts as inactive or inconclusive; also: nearly all actives have a fitted effect of over 50% in size)
Summary of the method: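 In this counter screen, VDR-bla HEK 293T cells receive test compound plus 3 nM final calcitriol for 16 h at 37C. Room-temperature steps of 2 h with the beta-lactamase substrate, then 30 min with CellTiter-Glo, precede the luminescence read.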

[2] = qHTS assay to identify small molecule agonists of the NFkB signaling pathway (AID 1159509; active = well fitted curve in the direction sought with a large enough effect in the signal ratio in the repeat runs, not every such curve was filed as active; the % refers to the signal ratio; also: series mostly up to about 61 µM)
Summary of the method: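 NFkB-bla ME-180 cells carry a beta-lactamase reporter under an NF-kB response element. They were plated overnight, then exposed to compounds for 5 h at 37 C. Read-out is LiveBLAzer FRET after 1.5 hr at room temperature (405 nm excitation; 460/530 nm emission).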

[3] = qHTS assay to identify small molecule agonists of the NFkB signaling pathway - cell viability counter screen (AID 1159515); also: series mostly up to about 61 µM; nearly all actives have a fitted effect of over 55% in size
Summary of the method: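 Multiplexed viability readout: after the 5 hr compound exposure and 1.5 hr FRET substrate step, CellTiter-Glo reagent went into the same NFkB-bla ME-180 wells; ATP luminescence was measured after 30 min at room temperature.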

[4] = qHTS assay to identify small molecule agonists of the endoplasmic reticulum stress response signaling pathway (AID 1159516; active = well fitted activation curve with a large enough effect in the signal ratio in the repeat runs, not every such curve was filed as active; the % refers to the signal ratio)
Summary of the method: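 Tox21 10K library screened in quantitative HTS format on ESRE-bla HeLa cells, a beta-lactamase reporter under ER stress response element control; 5 hr treatment, FRET read.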

[5] = qHTS assay to identify small molecule agonists of the endoplasmic reticulum stress response signaling pathway - cell viability counter screen (AID 1159517); also: series mostly up to about 61 µM; nearly all actives have a fitted effect of over 50% in size
Summary of the method: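 ESRE-bla HeLa cells, 1,500 per well, seeded overnight then treated with compounds for 5 hr at 37 C. After the beta-lactamase read, viability in the same wells is measured by CellTiter-Glo luminescence after 30 min at room temperature.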

[6] = qHTS assay to identify small molecule antagonists of the retinoid-related orphan receptor gamma (ROR-gamma) signaling pathway - cell viability counter screen (AID 1159520; active = well fitted curve in the direction sought with a large enough effect in the repeat runs; an effect the other way counts as inactive or inconclusive; also: nearly all actives have a fitted effect of over 50% in size)
Summary of the method: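 Tet-on ROR gamma CHO cells were given compounds for 2 hr, then doxycycline hyclate at 1 uM final, and incubated 16 hr at 37 C. Viability was measured as ATP content by CellTiter-Glo luminescence.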

[7] = biological target: Nuclear receptor ROR-gamma (Homo sapiens) (UniProt P51449); assay: qHTS assay to identify small molecule antagonists of the retinoid-related orphan receptor gamma (ROR-gamma) signaling pathway (AID 1159521; active = well fitted curve in the direction sought with a large enough effect in the repeat runs; an effect the other way counts as inactive or inconclusive;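 also: CHO cells with doxycycline inducible ROR-gamma driving an RORE luciferase reporter; top concentration of the series differs between compounds; nearly all actives have a fitted effect of over 50% in size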)
Summary of the method: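 Screening format: cell-based luciferase reporter in CHO cells with doxycycline-inducible RORγ. Compound pre-exposure lasts 2 h, doxycycline is 1 uM final, induction runs 16 h at 37 C, and ONE-Glo luminescence is read.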

[8] = qHTS assay to identify small molecule agonists of the AP-1 signaling pathway - cell viability counter screen (AID 1159525); also: nearly all actives have a fitted effect of over 55% in size
Summary of the method: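 AP-1-bla ME-180 cells in Opti-MEM with 0.5% dialyzed FBS, compound exposure 5 h at 37 C in 15-point titration. Viability read in the same wells as ATP content by CellTiter-Glo luminescence, normalised to tetra-n-octylammonium bromide and DMSO controls.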

[9] = qHTS assay to identify small molecule agonists of the AP-1 signaling pathway (AID 1159526)
[10] = biological target: Retinoic acid receptor RXR-alpha (Homo sapiens) (UniProt P19793); assay: qHTS assay to identify small molecule agonists of the RXR signaling pathway (AID 1159527); also: nearly all actives have a fitted effect of over 35% in size; also: potency is read from the fitted curve at half-maximal effect
Summary of the method: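 Fluorescence ratio readout (460 vs 530 nm) from GeneBLAzer RXR-alpha HEK 293T cells after 16 hr compound treatment; cells seeded 5 hr beforehand in low-serum, charcoal-stripped medium.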

Chain of Retinoic acid receptor RXR-alpha (Homo sapiens) (P19793 whole entry, looked up): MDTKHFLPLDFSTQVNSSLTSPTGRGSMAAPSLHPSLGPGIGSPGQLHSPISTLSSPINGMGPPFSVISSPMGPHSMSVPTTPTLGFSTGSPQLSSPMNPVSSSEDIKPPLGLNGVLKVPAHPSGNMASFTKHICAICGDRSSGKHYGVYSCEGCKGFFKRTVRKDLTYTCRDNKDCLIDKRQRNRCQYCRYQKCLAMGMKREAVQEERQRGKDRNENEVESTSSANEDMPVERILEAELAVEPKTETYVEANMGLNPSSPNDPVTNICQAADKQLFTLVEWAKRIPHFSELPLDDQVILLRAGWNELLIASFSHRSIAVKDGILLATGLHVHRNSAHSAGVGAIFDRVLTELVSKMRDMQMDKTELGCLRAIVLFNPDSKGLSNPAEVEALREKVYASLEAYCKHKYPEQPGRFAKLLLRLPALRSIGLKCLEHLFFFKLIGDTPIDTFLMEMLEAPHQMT

| SMILES | Potency [1] | outcome [2] | outcome [3] | outcome [4] | Potency [5] | Potency [6] | Potency [7] | Potency [8] | outcome [9] | Potency [10] |
| --- | --- | --- | --- | --- | --- | --- | --- | --- | --- | --- |
| C#CCOC(=O)/C=C(C)/C=C/CC(C)CCCC(C)C (centres undefined) | inactive | inactive | inactive | inactive | inactive | inactive | inactive | inactive | inactive | 49 µM (active) |
| CC(=O)CN(CC(C)=O)N=O | inactive | inactive | inactive | inactive | inactive | inactive | inactive | inactive | inactive | inactive |
| CNC(=O)Oc1cc(C)c(N(C)C)c(C)c1 | inactive | inactive | inactive | inactive | inactive | inactive | inactive | inactive | inactive | 43.7 µM (active) |
| Cl/C=C/CCl | inactive | inactive | inactive | inactive | inactive | inactive | inactive | inactive | inactive | inactive |
| c1ccc2c(c1)CCNC2 | inactive | inactive | inactive | inactive | inactive | inactive | inactive | inactive | inactive | inactive |
| CC(O)CCl (centres undefined) | inactive | inactive | inactive | inactive | inactive | inactive | inactive | inactive | inactive | inactive |
| CCc1cc(OC)c(C[C@H](C)N)cc1OC |  | inactive | inactive | inactive | inactive | inactive | inactive | inactive | inactive | inactive |
| C[N+]1(C)CCCCC1 |  | inactive | inactive | inactive | inactive | inactive | inactive | inactive | inactive | 6.09 µM (active) |
| CC(C)N(Cc1ccccc1)C(=O)C(C)(C)C | inactive | inactive | inactive | inactive | inactive | inactive | inactive | inactive | inactive | inactive |
| N=C(N)[Se] | inactive | inactive | inactive | inactive | inactive | inactive | inactive | inactive | inactive | inactive |
| CN(C)CCN(C)C |  | inactive | inactive | inactive | inactive | inactive | inactive | inactive | inactive | inactive |
| O=C(NC(=O)c1c(F)cccc1F)Nc1cc(Cl)c(F)c(Cl)c1F |  | inactive | inactive | inactive | inactive | inactive | inactive | inactive | inactive | inactive |
| O=[N+]([O-])c1cccc(CCl)c1 |  | inactive | inactive | inactive | inactive | inactive | inactive | inactive | inactive | inactive |
| CC(Cl)(Cl)Cl | inactive | inactive | inactive | inactive | inactive | inactive | inactive | inactive | inactive | inactive |
| C=C(Cl)CSC(=S)N(CC)CC | inactive | inactive | inactive | inactive | inactive | inactive | inactive | inactive | inactive | inactive |
| O=S1(=O)OCCO1 | inactive | inactive | inactive | inactive | inactive | inactive | inactive | inactive | inactive | inactive |
| CON(C)C(=O)Nc1ccc(Br)cc1 | inactive | inactive | inactive | inactive | inactive | inactive | inactive | inactive | inactive | inactive |
| Oc1ccc2c3c1O[C@H]1[C@@H](O)C=C[C@H]4[C@@H](C2)NCC[C@@]341 | inactive | inactive | inactive | inactive | inactive | inactive | inactive | inactive | inactive | inactive |
| CCCCCCCCBr | inactive | inactive | inactive | inactive | inactive | inactive | inactive | inactive | inactive | inactive |
| CC1N=C(N)OC1c1ccccc1 (centres undefined) | inactive | inactive | inactive | inactive | inactive | inactive | inactive | inactive | inactive | inactive |
| Clc1ccc(C(Cl)(Cl)Cl)cn1 | inactive | inactive | inactive | inactive | inactive | inactive | inactive | inactive | inactive | inactive |
| CCCOC(=O)c1cncn1C(C)c1ccccc1 (centres undefined) | inactive | inactive | inactive | inactive | inactive | inactive | inactive | inactive | inactive | inactive |
| C=C1C[C@@H]2[C@H](CC[C@]3(C)C(=O)CC[C@@H]23)[C@@]2(C)C=CC(=O)C=C12 | inactive | inactive | inactive | inactive | inactive | inactive | inactive | inactive | inactive | inactive |
| C[C@H](CN1CCOCC1)C(C(=O)N1CCCC1)(c1ccccc1)c1ccccc1 | inactive | inactive | inactive | inactive | inactive | inactive | inactive | inactive | inactive | inactive |
| CCC(=O)OC1(c2ccccc2)CCN(C)CC1 | inactive | inactive | inactive | inactive | inactive | inactive | inactive | inactive | inactive | inactive |
| O=C(Cl)OCc1ccccc1 | inactive | inactive | inactive | inactive | inactive | inactive | inactive | inactive | inactive | inactive |
| Nc1c(Cl)c(F)nc(OCC(=O)O)c1Cl | inactive | inactive | inactive | inactive | inactive | inactive | inactive | inactive | inactive | inactive |

| SMILES | Potency [1] | outcome [2] | outcome [3] | outcome [4] | Potency [5] | Potency [6] | Potency [7] | Potency [8] | outcome [9] | Potency [10] |
| --- | --- | --- | --- | --- | --- | --- | --- | --- | --- | --- |
| CCN(CC)C1CCCCC1 | inactive | inactive | inactive | inactive | inactive | inactive | inactive | inactive | inactive | inactive |
| ClCC1CO1 (centres undefined) | inactive | inactive | inactive | inactive | inactive | inactive | inactive | inactive | inactive | inactive |
| C/C(=N\NC(=O)Nc1cc(F)cc(F)c1)c1ncccc1C(=O)O | inactive | inactive | inactive | inactive | inactive | inactive | inactive | inactive | inactive | inactive |
| CCCCOC(C)=O |  | inactive | inactive | inactive | inactive | inactive | inactive | inactive | inactive | inactive |
| O=C(NC(O)C(Cl)(Cl)Cl)NC(O)C(Cl)(Cl)Cl (centres undefined) | inactive | inactive | inactive | inactive | inactive | inactive | inactive | inactive | inactive | inactive |
| CCC1(CC)C(=O)C=CNC1=O | inactive | inactive | inactive | inactive | inactive | inactive | inactive | inactive | inactive | inactive |
| CC1=C2[C@H]3OC(=O)[C@@H](C)[C@@H]3CC[C@@]2(C)C=CC1=O | inactive | inactive | inactive | inactive | inactive | inactive | inactive | inactive | inactive | inactive |
| BrCc1ccc(Br)cc1 | inactive | inactive | inactive | inactive | inactive | inactive | inactive | inactive | inactive | inactive |
| C=C(C)[C@H]1CN[C@H](C(=O)O)[C@H]1CC(=O)O | inactive | inactive | inactive | inactive | inactive | inactive | inactive | inactive | inactive | inactive |
| CCSC(=O)Cl | inactive | inactive | inactive | inactive | inactive | inactive | inactive | inactive | inactive | inactive |
| Cc1ccc(Cl)c(O)c1 | inactive | inactive | inactive | inactive | inactive | inactive | inactive | inactive | inactive | inactive |
| CCCOC(=O)Cc1ccc(OCC(=O)N(CC)CC)c(OC)c1 | inactive | inactive | inactive | inactive | inactive | inactive | inactive | inactive | inactive | inactive |
| O=C/C=C/c1ccco1 | inactive | inactive | inactive | inactive | inactive | inactive | inactive | inactive | inactive | inactive |
| Cn1c(N)nc2c3cccnc3ccc21 | inactive | inactive | inactive | inactive | inactive | inactive | inactive | inactive | inactive | inactive |
| CCC1(c2ccccc2)C(=O)N(COC)C(=O)N(COC)C1=O | inactive | inactive | inactive | inactive | inactive | inactive | inactive | inactive | inactive | inactive |
| N[C@@H]1C[C@H]1c1ccccc1 | inactive | inactive | inactive | inactive | inactive | inactive | inactive | inactive | inactive | inactive |
| CC[C@H](N)c1ccccc1 | inactive | inactive | inactive | inactive | inactive | inactive | inactive | inactive | inactive | inactive |
| O=c1[nH]c2ccccc2n1C1CCNCC1 | inactive | inactive | inactive | inactive | inactive | inactive | inactive | inactive | inactive | inactive |
| C=CCc1cc(OC)c2c(c1)OCO2 | inactive | inactive | inactive | inactive | inactive | inactive | inactive | inactive | inactive | inactive |
| CCCOc1nn(C(=O)NS(=O)(=O)c2ccccc2C(=O)OC)c(=O)n1C | inactive | inactive | inactive | inactive | inactive | inactive | inactive | inactive | inactive | inactive |
| Cc1ccc(S(=O)(=O)N[C@@H](CCCCN)C(=O)CCl)cc1 | inactive | inactive | inactive | inactive | inactive | inactive | inactive | inactive | inactive | inactive |
| CC(C)C(C)(N)C#N (centres undefined) | inactive | inactive | inactive | inactive | inactive | inactive | inactive | inactive | inactive | inactive |
| C[C@]12C=CC(=O)C=C1CC[C@@H]1[C@@H]2CC[C@@]2(C)[C@H]1CC[C@]2(C)O | inactive | inactive | inactive | inactive | inactive | inactive | inactive | inactive | inactive | inactive |
| CCNc1nc(NCC)nc(SC)n1 | inactive | inactive | inactive | inactive | inactive | inactive | inactive | inactive | inactive | inactive |
| COc1cc(CCN)cc(OC)c1OC | inactive | inactive | inactive | inactive | inactive | inactive | inactive | inactive | inactive | inactive |
| CC(C)(C)C(=O)Cl | inactive | inactive | inactive | inactive | inactive | inactive | inactive | inactive | inactive | inactive |
